The record followed here is PubChem BioAssay (EPA / NIEHS).

Active and inactive are the calls of the source. Rule for the calls: active = hit-call score of the fitted dose curve at least 0.9, where 1 is the maximum; inactive = score below 0.9.

The nature of one assay: ATG_TCF_b_cat_CIS: Attagene CIS-FACTORIAL HepG2 Assay for human T-Cell-Factor with beta-catenin (TCF/b-cat) (AID 2282965). The conditions noted are these: HepG2 TCF/beta-catenin cis-reporter transcription, actives raise or lower the signal. A digest of the protocol: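 In this cis-format system, transfected HepG2 cells report endogenous transcription factor activity. Readout after 24 h exposure is reporter transcript abundance from RT-PCR and capillary electrophoresis, analysed for gain or loss of signal versus DMSO.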
Consider `C[Si](C)(C)O[Si](C)(C)C`, for which the compound was called inactive.

As for `CCCC(=O)OCCc1ccccc1`, the call was inactive.

As to `Nc1ccc2cc(S(=O)(=O)O)cc(O)c2c1N=Nc1ccccc1C(F)(F)F`, the compound was called inactive.

Take `N[C@@H](Cc1cc(I)c(Oc2cc(I)c(O)c(I)c2)c(I)c1)C(=O)O`: the compound was called inactive.

Consider `O=C(O)CCCCCCCCC(=O)O`, for which the compound was called inactive.

On to `CCOc1ccc(NC(=O)CC(C)O)cc1` (stereo not drawn), for which the compound was called inactive.

Consider `Cc1[nH]c(=O)c(C#N)cc1-c1ccncc1`, for which the compound was called inactive.

As to `[Cl][Au]([Cl])[Cl]`, the call was inactive.

Turning to `Cc1c(Cl)cccc1[N+](=O)[O-]`, the call was inactive.

On to `CCOC(=O)[C@@H](C)Oc1ccc(Oc2nc3ccc(Cl)cc3o2)cc1`, for which the compound was called inactive.

On to `CCCCCCOC(=O)CCC`, for which the compound was called inactive.

On to `CC1C2CC(CC2C2CCCC(O)C2)C1(C)C` (stereo not drawn), for which the compound was called inactive.

For `COc1ccc(N=Nc2cc(C)c(N=Nc3ccc(S(=O)(=O)O)cc3)cc2OC)cc1`, the call was inactive.

A further assay can be described thus: ATG_TAL_CIS: Attagene CIS-FACTORIAL HepG2 Assay for human TAL Basal Promoter (AID 2282966).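 Note: background control endpoint measuring basal TAL promoter reporter mRNA not a specific factor.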 Conditions: HepG2 Attagene cis-factorial TAL promoter reporter; actives raise or lower the signal. A digest of the protocol:
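Basal-promoter background-control endpoint from a multiplexed HepG2 reporter panel. Cells were exposed 24 h, then reporter mRNA was read by RT-PCR/CE fluorescence and fitted in both directions relative to DMSO.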
With `C=C(C)C(=O)OCCOC1CC2CC1C1C=CCC21` (stereo not drawn), the result was inactive.

In the case of `C=C(C)CNCC`, the result was inactive.

For `CCC1(C)NC(=O)NC1=O` (stereo not drawn), the result was inactive.

For `CCCCC(CC)(CO)CO`, the outcome was inactive.

As for `CC1(C)C(=O)N(Cl)C(=O)N1Br`, the outcome was inactive.

In the case of `CC(C)CC(C)CC(O)CC(C)C` (stereo not drawn), the result was inactive.

Take `COC(CC(C)CCCC(C)(C)O)OC` (stereo not drawn): the result was inactive.

In the case of `c1ccc2cc(Nc3ccc(Nc4ccc5ccccc5c4)cc3)ccc2c1`, the result was inactive.

Turning to `CCCCCCCC(=O)OCCCCCC`, the outcome was inactive.

In the case of `COc1cc([C@@H]2c3cc4c(cc3[C@@H](O[C@@H]3O[C@@H]5CO[C@@H](C)O[C@H]5[C@H](O)[C@H]3O)[C@H]3COC(=O)[C@H]23)OCO4)cc(OC)c1O`, the result was inactive.

As for `CCc1ccc(O)cc1`, the compound was classed as inactive.

On to `CCOC(=O)CC(C)O` (stereo not drawn), for which the result was inactive.

For `CCCOC(=O)c1c(Cl)c(Cl)c(Cl)c(Cl)c1C(=O)OCCC`, the compound was called inactive.

As to `C/C=C(\C)C(=O)OCCc1ccccc1`, the outcome was inactive.

As for `Cc1ccc(OC(=O)c2ccccc2O)cc1`, the compound was called inactive.

As to `C=C(C)C(=O)OCC(CC)(COC(=O)C(=C)C)COC(=O)C(=C)C`, the compound was classed as inactive.

For the compound `Cc1ccc2c(c1)C(=O)OC2=O`, the result was inactive.

Take `C=Cc1ccc(C)cc1`: the outcome was inactive.

Regarding `CC1(C)C2=CCCC(C)(C)[C@]23CC[C@H]1C3`, the compound was called inactive.

As for `COC(=O)c1ccc([N+](=O)[O-])cc1`, the call was inactive.

With `Cc1ncc[nH]1`, the compound was called inactive.

Take `O=c1[nH]c(=O)c2cn[nH]c2[nH]1`: the outcome was inactive.

With `CCCC(=O)OCCc1ccccc1`, the result was inactive.

Turning to `Nc1ccc2cc(S(=O)(=O)O)cc(O)c2c1N=Nc1ccccc1C(F)(F)F`, the call was inactive.

Regarding `O=C(O)CCCCCCCCC(=O)O`, the compound was called inactive.

Consider `CCOc1ccc(NC(=O)CC(C)O)cc1` (stereo not drawn), for which the result was inactive.

Turning to `Cc1[nH]c(=O)c(C#N)cc1-c1ccncc1`, the compound was classed as inactive.

On to `CCOC(=O)[C@@H](C)Oc1ccc(Oc2nc3ccc(Cl)cc3o2)cc1`, for which the call was inactive.

Turning to `CCCCCCOC(=O)CCC`, the compound was called inactive.

For `COc1ccc(N=Nc2cc(C)c(N=Nc3ccc(S(=O)(=O)O)cc3)cc2OC)cc1`, the result was inactive.
